# Only a selection was taken, and hits are over-represented in it overall.
# Cruzain inh Det: inhibitors of Trypanosoma cruzi cruzain with detergent | purified cruzain, Z-FR-AMC fluorescence, 0.01% Triton | Potency, µM, for the others: max response, negative = inhibition, most hits filed as inhibitors | actives 0.43% (n = 200,000) | AID 1478;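 note: plate controls were neutral wells for no effect and buffer without enzyme for full effect; nearly all actives have a fitted effect of over 40% in size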
# Target sequence (P25779 123-467 limits assumed): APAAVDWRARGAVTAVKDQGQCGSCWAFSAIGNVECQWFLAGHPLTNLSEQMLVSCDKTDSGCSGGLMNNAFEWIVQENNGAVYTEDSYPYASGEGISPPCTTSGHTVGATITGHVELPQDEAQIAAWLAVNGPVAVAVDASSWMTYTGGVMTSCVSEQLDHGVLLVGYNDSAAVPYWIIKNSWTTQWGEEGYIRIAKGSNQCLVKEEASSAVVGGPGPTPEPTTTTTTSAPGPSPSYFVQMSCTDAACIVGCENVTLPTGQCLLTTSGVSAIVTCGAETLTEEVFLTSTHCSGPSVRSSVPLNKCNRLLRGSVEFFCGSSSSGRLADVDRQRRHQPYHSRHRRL
#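 Purified cruzain (1.5 nM final) was preincubated with compounds for 15 min at room temperature in 100 mM sodium acetate pH 5.5, 5 mM DTT, 0.01% Triton X-100. Reaction started with 2 uM Z-FR-AMC; AMC fluorescence change over 60 s gave activity.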
# NS1 inh: influenza NS1 inhibition | Potency, µM (doses to about 46.1 µM), without a hit: top-dose activity, positive = more growth | actives 0.4% (n = 270,000); calls by dose curve; note: actives are rising curves; nearly all actives have a fitted effect of over 50% in size
#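 Compounds were scored for reversing the slow growth caused by influenza A NS1 in S. cerevisiae, measured by optical density at 600 nm. Assay medium contained 2% galactose at pH 6.0; NS1-free yeast of the same strain were the positive control.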
# Cruzain inh noDet: inhibitors of Trypanosoma cruzi cruzain without detergent; actives 2.3% (n = 200,000); P25779; AID 1476; Potency, µM, inactives show max response, negative = inhibition, actives largely listed as inhibitors; purified cruzain, Z-FR-AMC fluorescence, no detergent;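 note: plate controls were enzyme without inhibitor for no effect and buffer without enzyme for full effect; nearly all actives have a fitted effect of over 40% in size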
#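 Detergent-free condition (0.00005% Triton X-100) in acetate buffer pH 5.5 with DTT. 1.5 nM enzyme and compound were pre-mixed 15 min, then 2 uM Z-FR-AMC substrate added; reaction progress from fluorescence change between first and third reads (60 s).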
# * hit, by the source's call; ? = inconclusive; · = no result given. Unless noted, calls come from the whole dose curve; as a rule, active = well fitted curve in the direction sought with a large enough effect; inconclusive = small, poorly fitted or top-dose-only effect, or another doubt; inactive = no such curve, though single readings can be large; an effect the other way counts as inactive or inconclusive. Potency is the fitted concentration of half-maximal effect.
SMILES,Cruzain inh Det,NS1 inh,Cruzain inh noDet
COc1ccc(-c2cc(C#N)nc(N3CCNCC3)n2)cc1,-24.2%,3.6%,31.6µM*
O=c1ccsn1Cc1ccccc1,?,-48.7%,12.6µM*
O=C(O)CN(CCN(CC(=O)O)CC(=O)O)CC(=O)O.[Cu],3.5%,-2.9%,7.0%
COc1ccccc1NC(=O)N(CCN(C)C)Cc1cc2cc(C)ccc2[nH]c1=O,-0.3%,-2.7%,-4.4%
CN(CCC(=O)O)C1=Nc2ccc(Cl)cc2C(c2ccccc2)=[N+]([O-])C1,2.4%,-2.7%,2.6%
CC(C)(C)NC(=O)[C@H]1CN(Cc2cccnc2)CCN1C[C@@H](O)C[C@@H](Cc1ccccc1)C(=O)N[C@H]1c2ccccc2C[C@H]1O,-4.0%,·,?
CC(C)C(=O)Nc1ccccc1-c1nc2ccccc2[nH]c1=O,·,-5.9%,·
CC(C)=N/N=C1\NC(=O)C(C)S1 (stereo not drawn),·,-0.5%,·
Cc1cc(O)c(C(c2ccccc2)N2CCN(c3ccc(F)cc3)CC2)c(=O)n1Cc1ccco1 (stereo not drawn),1.1%,·,?
Cc1ccc(NC(=O)CN2C(=O)CCc3cc(S(=O)(=O)N4CCOCC4)ccc32)cc1N(C)C,-1.0%,·,-5.5%
CCCn1c(CCC(=O)Nc2cc(OC)cc(OC)c2)nc2cccnc21,-1.8%,·,-6.7%
Cc1cccc2cc(COC(=O)C3CCCO3)c(=O)[nH]c12 (stereo not drawn),-0.8%,1.8%,1.58µM*
Nc1c(-c2nc(-c3ccccc3)no2)nnn1CC(=O)Nc1cccc(F)c1,-25.6%,·,31.6µM*
O=C1c2ccccc2C(=O)N1OCc1c(F)cccc1Cl,·,-3.8%,·
COc1ccc(NC(=O)c2ccc3nc(-c4ccccc4)c(-c4ccccc4)nc3c2)c(OC)c1,1.6%,-6.3%,-19.1%
O=C(CC(NC(=O)c1ccccc1)c1ccccc1)Nc1cccc2ccccc12 (stereo not drawn),-3.5%,10.4%,25.1µM*
O=S(=O)(c1ccccc1)N1CCC[C@@]2(CCN(C(c3ccccc3)c3ccccc3)C2)C1,-3.3%,·,13.8%
CC(C)Oc1ccc(Br)cc1/C=N\NC(N)=S,0.251µM*,18.2%,0.0316µM*
CC(C)C(=O)Nc1sc2c(c1-c1nc3ccccc3[nH]1)CCCC2,-1.0%,2.0%,20µM*
CC(OC(=O)c1cc2ccccc2cc1O)C(=O)Nc1ccc(S(N)(=O)=O)cc1 (stereo not drawn),·,0.6%,·
Oc1ccc(/C=N/N=C(c2ccccc2)c2ccccc2)c(O)c1O,-22.3%,-3.9%,-3.1%
O=C(NCC#CCOCc1ccccc1)c1ccccc1,11.2µM*,-9.5%,12.6µM*
Cc1cc(C)nc(NC(=O)CSc2nc3cc(Cl)ccc3s2)n1,-3.4%,-8.8%,6.4%
COC(=O)c1cc(NC(=O)c2oc(=O)c3ccccc3c2-c2ccccc2)cc(C(=O)OC)c1,-0.8%,·,-7.0%
Cc1cccc2cc(C#N)c(SCC(=O)N3CC(=O)Nc4ccccc43)nc12,-3.5%,4.8%,25.1µM*
SMILES,Cruzain inh Det,NS1 inh,Cruzain inh noDet
O=C(c1cccnc1)N1CCN(c2ccccc2Cl)CC1,·,-12.3%,·
Nc1nc(SC/C=C\c2ccccc2)c2[nH]cnc2n1,-1.2%,0.0%,-8.0%
CCOc1ccccc1N/C(=N/c1nc(C)cc(C)n1)NC(=O)Nc1ccc(Cl)c(Cl)c1,1.1%,0.2%,3.98µM*
CCOc1ccccc1N1CSC2=C(C#N)C(c3c(OC)ccc4ccccc34)CC(=O)N2C1 (stereo not drawn),-8.1%,?,15.8µM*
Cc1ccc(-c2nc(P(=O)(c3ccccc3)c3ccccc3)c(N3CCOCC3)o2)cc1,?,-5.0%,?
CCS(=O)(=O)N1CCC2(CC1)OC(=O)C(C)=C2C(=O)NCc1ccccc1C,0.3%,·,-1.9%
Cc1ccc(C(=O)Nc2nc(-c3nnn(-c4cccc(Cl)c4C)c3C)ns2)cc1C,-1.5%,·,?
N#Cc1ccc(Oc2nc(C#N)cc(-c3ccccc3)n2)cc1,14.1µM*,7.0%,-23.2%
Fc1ccc(-c2ccc(CNCCSc3nnnn3-c3ccccc3)o2)cc1,1.4%,·,-10.2%
COc1cc(Nc2nc3c(S(=O)(=O)c4ccccc4)nnn3c3ccc(Cl)cc23)cc(OC)c1,0.5%,·,0.8%
COC(=O)N[C@@H](c1cccc(C)c1)C(C(C)=O)C(=O)OC (stereo partly drawn),1.6%,·,-0.4%
CCOC(=O)/C=C/CCC/C=C/C(=O)c1ccccc1,-21.2%,·,-10.3%
Cc1cccc(C)c1NC(=O)COC(=O)c1c2c(nc3ccccc13)/C(=C\c1ccc3c(c1)OCO3)CCC2,-0.9%,0.0%,7.94µM*
C=CCNc1sc(C(=O)c2ccccc2)c(N)c1C#N,-6.4%,-2.1%,-7.0%
O=C(CCc1ccccc1)N1CCc2c([nH]c3ccccc23)C1c1ccc(Cl)cc1 (stereo not drawn),2.3%,·,?
CCCCC(=O)Nc1nnc(S(=O)(=O)N(CC)c2cc(C)cc(C)c2)s1,-6.5%,·,-3.9%
CC(C1CCCC(=O)C1)[N+](=O)[O-] (stereo not drawn),2.4%,·,-4.8%
COc1ccc(C(=O)N2c3ccc(C)cc3C(C)(c3ccccc3)CC2(C)C)cc1 (stereo not drawn),-4.6%,·,?
O=[N+]([O-])c1ccc2c(c1)C(N1CCOCC1)/C(=C/COc1ccc3ccccc3c1Br)O2 (stereo not drawn),-3.9%,?,25.1µM*
O=C(CC1S/C(=N/N=C/c2cccs2)NC1=O)Nc1ccc(Cl)c(Cl)c1 (stereo not drawn),-5.0%,0.3%,20µM*
CCCc1nn2c(=O)cc(COC(=O)c3ccccc3NC(=O)c3ccc(OCC)cc3)nc2s1,1.8%,·,8.3%
Cc1cccc(OCCn2nnc3sc4c(c3c2=O)CCCC4)c1,-5.3%,·,0.9%
CC1=C(/C=C/C(C)=C/C=C/C(C)=C/C=O)C(C)(C)CCC1,-10.6%,·,15.6%
COc1cc(/C=C2/C(=N)N3C=CSC3=NC2=O)ccc1OCCCOc1c(C)cccc1C,-1.4%,6.0%,-8.2%
Cc1ccc(-c2nc3ccccc3o2)cc1NC(=S)NC(=O)c1cccs1,-3.2%,-2.9%,?
SMILES,Cruzain inh Det,NS1 inh,Cruzain inh noDet
COCCNC(=O)c1c(NC(=O)c2cc(=O)c3cc(C)cc(C)c3o2)sc2c1CCCC2,-1.5%,·,0.1%
O=C(CCCN1C(=O)/C(=C/c2cccc(Br)c2)SC1=S)Nc1ccccn1,-4.3%,-1.0%,25.1µM*
Cc1ccc(NC2=C(C(=O)c3ccccc3)N(C)S(=O)(=O)c3ccccc32)cc1,-4.7%,?,20µM*
CCOC(=O)Cc1csc(N/N=C\c2cccc(Br)c2)n1,-22.8%,4.7%,31.6µM*
Cc1onc(-c2ccccc2)c1C(=O)Nc1sc2c(c1C#N)CCC2,-5.2%,-14.9%,-20.7%
CCOc1cc(Br)cc(C2NC(=O)c3c(sc4c3CCN(C)C4)N2)c1O (stereo not drawn),-9.4%,·,14.5%
Cc1ccc2sc3ccc(NC(=O)c4ccccc4Cl)cc3c(=O)c2c1,2.8%,-7.9%,25.1µM*
COc1cc(NC(=O)c2cc3c(=O)oc4ccc(C)cc4c3s2)cc(OC)c1OC,1.8%,·,8.4%
O=[N+]([O-])c1cc(-n2cnnn2)ccc1N1CCC(Cc2ccccc2)CC1,-4.9%,·,25.1µM*
Cc1ccc(OCC(=O)Nc2c(Cl)ccc3nsnc23)cc1C,-1.3%,·,-10.0%
COc1ccc(OCCCn2cc(/C=C3/C(=N)N4C=C(C)SC4=NC3=O)c3ccccc32)cc1,-3.1%,9.8%,25.1µM*
COc1ccc2[nH]cc(CCNc3nc(-c4ccc(C(=O)N(C)C)cc4)nc4ccccc34)c2c1,-4.3%,·,-3.9%
Clc1ccc2[nH]c3c(NCC4CCCO4)ncnc3c2c1 (stereo not drawn),?,-15.9%,20µM*

# Screening results as filed in PubChem.
